Most compounds without a hit are left out; they make up all but 6.1% or so of the library.
D3 antag: antagonists of human D3 dopamine receptor. P35462. D3R cells, DiscoveRx beta-arrestin luminescence, antagonist mode; active compounds read low. max response, negative = inhibition, %. 2.5% of 360,000 active. AID 652054; in the data active means max response below about -50%; inconclusive means no clear call, values can overlap the other calls
Target sequence (P35462 whole entry, looked up): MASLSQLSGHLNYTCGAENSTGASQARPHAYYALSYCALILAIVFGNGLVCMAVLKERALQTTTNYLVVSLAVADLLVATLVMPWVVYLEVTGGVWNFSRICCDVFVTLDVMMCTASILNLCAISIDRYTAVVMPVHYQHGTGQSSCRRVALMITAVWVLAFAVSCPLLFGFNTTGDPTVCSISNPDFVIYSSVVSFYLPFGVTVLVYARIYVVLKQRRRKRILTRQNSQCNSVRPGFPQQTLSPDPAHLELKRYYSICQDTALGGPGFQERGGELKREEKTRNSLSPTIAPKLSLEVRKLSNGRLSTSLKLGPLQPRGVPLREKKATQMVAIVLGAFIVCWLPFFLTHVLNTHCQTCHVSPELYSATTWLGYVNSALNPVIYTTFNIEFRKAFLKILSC
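Cells plated overnight at 1500 cells/well, then exposed to library compounds with dopamine controls for 90 minutes at 37 degrees C. DiscoveRx reagent added for 30–60 minutes at room temperature; luminescence read, quantitative HTS format.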
D1 antag: antagonists of human D1 dopamine receptor. P21728. HEK293 TREx D1 cells, calcium flux, dopamine EC80; active compounds read low. activity change, negative = inhibition, % at 10 µM. 3.2% of 360,000 active. AID 504652; in the data active means activity change below about -30%
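Antagonism measured as reduced calcium response to an EC80 dopamine addition following 180 s compound pre-read; cells were inducible HEK293 Trex D1 plated overnight at 30 C, read kinetically at 1 cycle/sec.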
DRD3 agonist: activates the human D3 dopamine receptor. P35462. D3R DiscoveRx beta-arrestin cells, luminescence, 90 min. max activation, %. 0.58% of 410,000 active; in the data active means max activation above about 30%
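Agonist mode: compounds and dopamine controls were applied to plated cells for 90 min at 37 degrees C after an overnight attachment at 1500 cells/well. Luminescent read-out followed 30 - 60 minutes at room temperature with DiscoveRx detection reagent.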
D1 agonist: human D1 receptor agonism. HEK293 T-REx D1 cells, calcium flux, agonist mode. activation, % at 2 µM. P21728. 1% of 360,000 active; in the data active means activation above about 30%
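Agonism was scored from calcium flux recorded over 180 s (1 read/s) after pintool compound addition, following a 10-cycle baseline. Cells were inducible force-coupled HEK293 TREx D1, plated overnight at 30 C and loaded with no-wash calcium dye.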
D1 potentiator: human D1 dopamine receptor positive modulation. 0.036% of 360,000 active. AID 504651. P21728. potentiation, % at 10 µM. HEK293 TREx D1 cells, calcium flux, dopamine EC20 potentiation; in the data active means potentiation above about 30%
Each line names hits and unclear results; the compound was inactive in the other large screens.

Fc1ccc(-c2n[nH]c(=S)n2-c2ccc3c(c2)OCCO3)cc1	none
COc1ccc(C(CNC(=O)c2cccc(S(=O)(=O)Nc3ccccc3OC)c2)N2CCCCC2)cc1 (stereo unspecified)	D3 antag -81 (no result: D1 antag, D1 agonist, D1 potentiator)
CCC1Nc2ncnc(N3CCCCC3)c2N(Cc2ccc(Br)cc2)C1=O (stereo unspecified)	D3 antag -53
CC1=CC=CC2=NC(=O)CC(C)(C(=O)N(CC(=O)NC3CCCC3)c3ccc(F)cc3)N12 (stereo unspecified)	D1 antag -34
CN(C(=O)c1ccc2c(c1)N(Cc1ccccc1F)C(=O)c1ccccc1S2(=O)=O)C1CCCCC1	none (no result: D3 antag)
COc1ccc(S(=O)(=O)NCCc2cn3ccsc3n2)cc1OC	none (no result: D3 antag)
[O-][N+]1=c2ccc(Nc3ccccc3)cc2=NC12CCCCC2	D3 antag inconclusive, D1 antag -55
O=C(Cn1c(=O)n2nc(-c3cccc(F)c3)nc2c2ccccc21)N1CCN(c2ccccc2F)CC1	none (no result: D3 antag, D1 antag)
C[C@H](CO)N1C[C@H](C)[C@@H](CN(C)C(=O)NC2CCCCC2)Oc2ccc(NC(=O)Nc3ccc(C(F)(F)F)cc3)cc2C1=O	DRD3 agonist 53.6 (no result: D1 antag, D1 agonist, D1 potentiator)
CCc1ccc(NC(=O)c2ccccc2SC)cc1	DRD3 agonist 30
Cc1cccc(Nc2n[nH]c(C)c2[N+](=O)[O-])c1	D3 antag inconclusive, D1 antag -37.4
CCN1C(=O)c2ccccc2Sc2ccc(NC(=O)c3ccc(C)c(F)c3)cc21	D1 antag -72.2 (no result: D3 antag)
O=C(Nc1cccs1)Nc1ccc(Br)cc1F	D1 antag -32
O=C(NCCc1ccccc1)c1ccc(CSc2nc3ccncc3n2Cc2ccccc2)cc1	D1 antag -31.1 (no result: D3 antag)
COCCCNCCCOc1ccc(Cl)cc1Br	D3 antag inconclusive
O=C(NCCc1nnc2ccc(N3CCCCCC3)nn12)c1ccccc1	D1 antag -31, D1 agonist 41
COc1ccc(Nc2ccc3c(c2)=NC2(CCCCC2)[N+]=3[O-])cc1	D3 antag -68
CCOC(=O)/C(=C\c1cccnc1)C(=O)c1cc(C(C)=O)c(Nc2ccccc2)s1	D3 antag -130.0
COc1cccc(-c2cn3c(n2)sc2cc(C(=O)NC4CCCCCC4)ccc23)c1	none (no result: D3 antag)
COc1ccc(C(O)(CCN2CCCCC2)C2CCCCC2)cc1 (stereo unspecified)	D3 antag -52
O=c1c2ccccc2n2c(-c3ccc(Cl)cc3)nnc2n1CCc1ccccc1	none (no result: D3 antag)
Brc1cccc(-c2nnn3c2nc(N2CCCCC2)c2ccccc23)c1	none (no result: D3 antag)
CCc1ccc(OC(C)C(=O)N2CCC(c3nc4ccccc4s3)CC2)cc1 (stereo unspecified)	none (no result: D3 antag)
COc1cccc(Oc2cc(NN3CCCCC3)c([N+](=O)[O-])cc2[N+](=O)[O-])c1OC	D3 antag -65
COc1ccc(NC(=O)CN2C(=O)C(c3ccc(C(C)(C)C)cc3)=NC2(C)C)cc1Cl	none (no result: D3 antag)
Cc1ccnc2nc(NC(=O)c3ccccc3Cl)nn12	none (no result: D3 antag)
COc1cccc(OCc2cc(C(=O)N(C)Cc3nc4ccccc4[nH]3)no2)c1	none
CCN(c1ccccc1C)S(=O)(=O)c1nnc(NC(=O)c2ccc(OC)c(OC)c2)s1	none (no result: D3 antag)
Cc1ccc(NC(=O)CN2CCN(c3ccccn3)CC2)cc1S(=O)(=O)N(C)C	DRD3 agonist 62
CCOC(=O)CSc1nc2cc3c(cc2c(=O)n1CCCC(=O)NCc1ccc2c(c1)OCO2)OCO3	none (no result: D3 antag)
COc1ccc(/C=C/C(=O)NC(=S)NNC(=O)c2cccnc2)cc1OC	D3 antag -60.8
CCCCCCn1c(=O)[nH]c2nc3cc(N)c(C)cc3nc2c1=O	D1 agonist 294.5
O=C(N/N=C/c1sc(N2CCOCC2)nc1-c1ccccc1)c1ccccc1Cl	none
Cc1ccsc1CN(C(=O)COc1ccc(Cl)cc1)C1CCS(=O)(=O)C1 (stereo unspecified)	none (no result: D3 antag)
CCc1ccc(S(=O)(=O)c2cnc3ccc(OC)cc3c2N2CCCC(C)C2)cc1 (stereo unspecified)	D1 antag -56 (no result: D3 antag)
Cc1cc(CNC(=O)COc2ccccc2)c2ccccc2n1	D1 antag -35
Cc1ccc2c(c1)c1c3n2CCCN(Cc2ccccc2)C3CCC1 (stereo unspecified)	none
COc1ccc(OC)c(-c2nc3c(C#N)c[nH]n3c2NC2CCCCC2)c1	none (no result: D3 antag)
Oc1ccc(CNCc2ccc3c(c2)OCO3)c2cccnc12	none (no result: D3 antag, DRD3 agonist)
Nc1nc2ncccc2cc1C(=O)NC1CCCCC1	DRD3 agonist 77 (no result: D1 antag, D1 agonist, D1 potentiator)
COc1ccc(N2CCN(C(=O)C3(S(=O)(=O)c4ccc(C)cc4)CC3)CC2)cc1	D1 antag -58
O=[N+]([O-])c1ccc(N/N=C/c2sc(N3CCOCC3)nc2-c2ccccc2)c(S(=O)(=O)Nc2ccccc2Cl)c1	D3 antag -53, D1 antag -34, D1 agonist 79
Cc1nc(C(=O)NCc2ccccc2)sc1C1(C)CC(c2ccccc2)=NO1 (stereo unspecified)	D3 antag -50, D1 agonist 39
CCn1ncc([N+](=O)[O-])c1C(=O)Nc1c(C)nn(Cc2ccc(F)cc2)c1C	D1 antag -40.1
Cc1c(NC(=O)CN2C(=O)c3ccccc3S2(=O)=O)c(=O)n(-c2ccccc2)n1C	D3 antag -55
CCN(CCCNC(=O)CN1N=C(c2ccc(OC)cc2)CCC1=O)c1cccc(C)c1	D1 antag -39.5 (no result: D3 antag)
CCN(CC)CCOC(=O)c1cc(Cl)c(N)cc1OC	D3 antag -58.0
O=C(CN1C(=O)c2ccccc2S1(=O)=O)NC1CCCC1	D3 antag -52
CCOC(=O)CN1C(=O)C(=O)N(Cc2cccc(C)c2)C1=O	D1 agonist 33
CC(=O)N1CCc2c(sc3c2c(=O)n(-c2ccc(C)cc2)c(=O)n3Cc2ccccc2C)C1	none (no result: D3 antag)
NC(=O)Cn1c(=O)n(-c2ccc(F)c(Cl)c2)c(=O)c2sc3ccccc3c21	none (no result: D3 antag)
CCc1ccc(NC(=O)CSc2nc3ccsc3c(=O)n2C(C)CC)cc1 (stereo unspecified)	none (no result: D3 antag)
Cc1ccc(S(=O)(=O)N2CCN(c3nc(CN4CCCC4)nc4sc(C)c(C)c34)CC2)cc1	D1 antag -35
CC(=O)C1=C(O)C(=O)N(CCc2c[nH]c3ccccc23)C1c1cccc(O)c1 (stereo unspecified)	D3 antag inconclusive
CCN(CC)CCC(c1ccc(N(C)C)cc1)c1c(O)cc(OC)cc1OC (stereo unspecified)	none
COc1cc(/C=C2\C(=N)N3N=CSC3=NC2=O)ccc1OS(=O)(=O)c1ccccc1[N+](=O)[O-]	D1 antag -30
O=[N+]([O-])c1ccc2c(c1)C(N1CCN(CCO)CC1)Cc1ccc(F)cc1S2 (stereo unspecified)	D3 antag -106.1 (no result: D1 antag, D1 agonist, D1 potentiator)
Cc1cc2c(cc1S(=O)(=O)N(CCN(C)C)Cc1ccco1)OCC(=O)N2	none (no result: D3 antag)
CCN(C(=O)Cn1nc(Cc2ccncc2)c2ccccc2c1=O)c1cccc(Cl)c1	D1 antag -83 (no result: D3 antag)
COc1cc(C=O)ccc1OCCCCOc1ccccc1[N+](=O)[O-]	none
Cc1nn(C)cc1CNC(=O)COc1ccc(Cl)cc1Cl	D1 antag -32.8
